Where “and” joins values, the source holds several entries; their conditions need not be identical. Identical values can stand only once. About 6,900 (3.6%) of roughly 190,000 compounds were called active. The sample holds actives, similar compounds and a random draw of the others, so the mix is not that of the screen. No stated cut-off is given here; in the data, active means inhibition above about 50%; inactive means the rest.

The values below come from PubChem BioAssay AID1671202 (University of Kansas High Throughput Screening Laboratory, 2021).

Huntingtin (Homo sapiens), sequence (P42858 whole entry, looked up, stated change not applied): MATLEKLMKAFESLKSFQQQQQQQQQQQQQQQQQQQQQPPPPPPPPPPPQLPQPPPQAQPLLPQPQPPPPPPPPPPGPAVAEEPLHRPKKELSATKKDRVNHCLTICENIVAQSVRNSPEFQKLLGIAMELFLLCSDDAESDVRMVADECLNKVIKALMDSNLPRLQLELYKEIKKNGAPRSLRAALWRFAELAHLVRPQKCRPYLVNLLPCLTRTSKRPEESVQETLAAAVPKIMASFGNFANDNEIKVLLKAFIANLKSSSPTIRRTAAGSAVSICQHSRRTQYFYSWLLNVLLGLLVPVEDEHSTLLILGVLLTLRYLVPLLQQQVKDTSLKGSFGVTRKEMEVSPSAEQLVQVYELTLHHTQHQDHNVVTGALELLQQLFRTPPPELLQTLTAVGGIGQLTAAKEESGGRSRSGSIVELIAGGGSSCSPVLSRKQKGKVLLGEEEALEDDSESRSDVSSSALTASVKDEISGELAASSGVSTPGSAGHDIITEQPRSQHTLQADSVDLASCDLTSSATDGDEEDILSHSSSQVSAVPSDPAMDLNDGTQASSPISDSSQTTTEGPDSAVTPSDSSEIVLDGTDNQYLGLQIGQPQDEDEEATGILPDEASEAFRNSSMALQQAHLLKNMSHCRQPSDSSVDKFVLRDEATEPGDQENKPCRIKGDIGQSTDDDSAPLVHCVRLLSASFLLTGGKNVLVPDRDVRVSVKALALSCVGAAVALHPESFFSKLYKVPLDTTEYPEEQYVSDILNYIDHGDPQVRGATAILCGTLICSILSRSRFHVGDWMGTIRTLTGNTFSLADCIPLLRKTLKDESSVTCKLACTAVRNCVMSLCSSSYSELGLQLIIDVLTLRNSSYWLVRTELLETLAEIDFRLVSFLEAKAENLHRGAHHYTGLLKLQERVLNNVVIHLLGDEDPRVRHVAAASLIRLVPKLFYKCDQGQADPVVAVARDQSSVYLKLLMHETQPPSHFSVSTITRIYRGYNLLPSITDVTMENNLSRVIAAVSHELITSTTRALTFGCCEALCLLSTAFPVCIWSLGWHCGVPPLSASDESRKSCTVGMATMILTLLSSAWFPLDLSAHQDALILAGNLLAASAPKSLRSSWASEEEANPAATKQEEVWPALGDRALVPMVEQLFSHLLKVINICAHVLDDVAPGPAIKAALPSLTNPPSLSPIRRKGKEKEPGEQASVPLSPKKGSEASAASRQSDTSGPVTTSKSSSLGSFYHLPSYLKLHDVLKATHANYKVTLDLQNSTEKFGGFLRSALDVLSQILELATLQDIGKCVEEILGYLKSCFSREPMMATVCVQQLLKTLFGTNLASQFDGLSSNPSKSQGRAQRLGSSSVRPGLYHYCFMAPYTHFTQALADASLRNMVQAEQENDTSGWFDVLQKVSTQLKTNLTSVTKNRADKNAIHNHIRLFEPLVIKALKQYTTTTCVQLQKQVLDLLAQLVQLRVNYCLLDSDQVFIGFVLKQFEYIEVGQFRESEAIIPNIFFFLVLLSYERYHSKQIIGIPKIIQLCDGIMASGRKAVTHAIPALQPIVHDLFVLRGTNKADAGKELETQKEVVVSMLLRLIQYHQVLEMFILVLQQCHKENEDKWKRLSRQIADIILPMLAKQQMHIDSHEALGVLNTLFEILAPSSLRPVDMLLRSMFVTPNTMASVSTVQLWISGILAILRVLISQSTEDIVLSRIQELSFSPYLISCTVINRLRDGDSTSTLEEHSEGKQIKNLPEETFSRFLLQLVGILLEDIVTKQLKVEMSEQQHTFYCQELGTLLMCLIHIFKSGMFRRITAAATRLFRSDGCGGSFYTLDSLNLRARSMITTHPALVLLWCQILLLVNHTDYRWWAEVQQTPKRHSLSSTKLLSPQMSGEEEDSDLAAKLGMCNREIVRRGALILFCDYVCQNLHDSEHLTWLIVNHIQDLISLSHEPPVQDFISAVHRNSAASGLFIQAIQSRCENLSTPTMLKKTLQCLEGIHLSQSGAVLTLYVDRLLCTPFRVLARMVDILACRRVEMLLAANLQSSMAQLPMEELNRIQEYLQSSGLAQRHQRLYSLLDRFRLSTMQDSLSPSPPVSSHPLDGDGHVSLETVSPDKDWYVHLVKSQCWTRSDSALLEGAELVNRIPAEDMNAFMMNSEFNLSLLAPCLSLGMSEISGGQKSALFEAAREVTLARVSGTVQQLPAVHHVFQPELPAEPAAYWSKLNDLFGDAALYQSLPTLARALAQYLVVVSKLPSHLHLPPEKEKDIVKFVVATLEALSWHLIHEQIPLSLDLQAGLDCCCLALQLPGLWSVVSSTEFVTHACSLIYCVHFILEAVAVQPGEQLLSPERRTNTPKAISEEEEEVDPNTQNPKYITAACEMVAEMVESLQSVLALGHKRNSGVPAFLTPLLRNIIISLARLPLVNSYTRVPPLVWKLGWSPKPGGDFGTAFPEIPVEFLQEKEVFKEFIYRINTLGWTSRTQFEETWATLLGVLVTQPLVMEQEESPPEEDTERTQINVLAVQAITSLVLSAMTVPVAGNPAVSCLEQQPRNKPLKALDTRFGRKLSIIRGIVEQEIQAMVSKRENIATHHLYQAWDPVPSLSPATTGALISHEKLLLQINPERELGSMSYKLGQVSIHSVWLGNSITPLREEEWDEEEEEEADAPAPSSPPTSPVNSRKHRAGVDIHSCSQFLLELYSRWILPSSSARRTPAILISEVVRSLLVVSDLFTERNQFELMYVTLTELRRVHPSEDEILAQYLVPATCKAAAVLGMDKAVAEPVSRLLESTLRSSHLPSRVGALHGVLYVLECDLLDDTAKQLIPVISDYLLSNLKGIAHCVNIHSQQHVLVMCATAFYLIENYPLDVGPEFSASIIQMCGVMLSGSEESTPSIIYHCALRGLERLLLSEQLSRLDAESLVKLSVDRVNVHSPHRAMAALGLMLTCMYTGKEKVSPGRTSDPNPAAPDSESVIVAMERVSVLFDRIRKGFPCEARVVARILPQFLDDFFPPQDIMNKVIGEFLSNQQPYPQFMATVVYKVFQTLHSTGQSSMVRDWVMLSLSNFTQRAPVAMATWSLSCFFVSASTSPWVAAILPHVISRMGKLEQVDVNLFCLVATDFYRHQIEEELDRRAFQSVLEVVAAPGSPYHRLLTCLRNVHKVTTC

The assay concerns the target Huntingtin (Homo sapiens) (UniProt P42858). The assay can be described thus: mutant huntingtin-calmodulin interaction inhibitors – biochemical, AlphaScreen, primary screen (AID 1671202).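 Further: 0% = both proteins with DMSO and 100% = one protein alone.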 The settings on record: AlphaScreen His-mHTT/GST-CaM binding, luminescence; at 15 µM, hits give high values. A general note: Bead proximity is the source of the signal in Alpha formats.
In the case of `COc1ccc(C2=N/C(=C/c3ccc4c(c3)OCO4)C(=O)O2)c(Br)c1`, the inhibition (usually the change of the read-out against control, counted positive when it falls) is 3% (inactive). The figure for `COc1cccc(C=C2Oc3c(ccc(O)c3CN3CC4CC(C3)c3cccc(=O)n3C4)C2=O)c1` (stereo unspecified) is 32.3% (inactive); for `O=C(CSc1nnc(-c2ccco2)c(-c2ccco2)n1)Nc1ccc(Br)cc1` it is 79% (active); for `CC(=O)NC(Cc1c[nH]c2ccccc12)C(=O)O` (stereo unspecified) it is 3.4% (inactive). Regarding `Cc1ccccc1Oc1nc(N2CCCC2)nc2c1CN(Cc1ccncc1)CC2`, the inhibition was 17.7% (inactive).

In the case of `COc1ccc(CCNC(=O)COc2ccccc2Br)cc1OC`, the inhibition was 1.8% (inactive) and -8.4% (inactive).

In the case of `Cc1c(Cl)cccc1NC(=O)c1ccc(F)c(S(=O)(=O)N2CCCC2)c1`, the inhibition was 3% (inactive). The figure for `O=C1/C(=C/c2ccc3c(c2)OCO3)CCC/C1=C\c1ccc2c(c1)OCO2` is 58% (active). Turning to `Cc1ccc(CNC(=O)c2ccnc(N3CCNC(c4ccccc4)C3)c2)cc1` (stereo unspecified), the inhibition was 35.5% (inactive). To `c1ccc(Nc2nc(-c3ccncc3)cs2)nc1` belongs 18% (inactive). To `O=C(CC(c1ccccc1)c1ccccc1)N1CCN(c2ccccc2F)CC1` belongs -3.5% (inactive). The figure for `COCCCNC(=O)c1cnn2c(C(F)(F)F)cc(-c3cccs3)nc12` is 10% (inactive); for `COc1ccc(C(=O)Sc2nc(C)cc(C)n2)cc1` it is 98% (active); for `CC(=O)NCc1csc(C2CCN(S(=O)(=O)c3ccc(C)cc3C)CC2)n1` it is 6.65% (inactive). For `Cc1ccc2nc(/C(C#N)=C/c3cc(Cl)cc4c3OCOC4)[nH]c2c1`, the inhibition is -7% (inactive). Turning to `O=C(O)CCCCCNS(=O)(=O)c1cccc(C(F)(F)F)c1`, the inhibition is -2% (inactive). The figure for `CCCC1c2cccn2CCN1C(=O)Nc1ccccc1C` (stereo unspecified) is 6.33% (inactive); for `CC(=O)N1CCc2cc(Br)cc(S(=O)(=O)NCCc3ccccc3)c21` it is 20% (inactive); for `O=[N+]([O-])c1ccccc1S(=O)(=O)Nc1cccc2cccnc12` it is 98.6% (active) and 99% (active). To `Cc1ccc(CN2CCCn3nc(C(=O)NCc4ccccc4Cl)cc3C2=O)cc1` belongs -2.01% (inactive); to `COc1cccc(CN2CCN(C/C=C/c3ccccc3)CC2)c1OC`, 6.9% (inactive). Regarding `COc1ccccc1C1=NN(C(=O)CN2CCC(C)CC2)C(c2ccc(C)cc2)C1` (stereo unspecified), the inhibition is 12.9% (inactive). Take `COc1ccc(-c2cc3nc4c(c(=O)n3[nH]2)CCN(C(=O)c2ccccc2C)C4)cc1`: the inhibition was 65.3% (active). To `O=C(Cc1ccccc1F)N1CCOc2ccccc2C1` belongs 0.06% (inactive); to `Cc1ccc(C)c(N2CCN(C(=O)c3cc4ccncc4n3C)CC2)c1`, 48.1% (inactive).

Turning to `CN(C)c1ncccc1NC(=O)c1cccc(C#N)c1`, the inhibition was 0% (inactive).
